# Screening data deposited in PubChem by National Center for Advancing Translational Sciences (NCATS).
# Sm TGR block – qHTS Assay for the Inhibitors of Schistosoma Mansoni Peroxiredoxins | purified TGR, DTNB reduction, TNB absorbance 405 nm | Potency, µM (highest dose often 114 µM), inactives show at the highest dose activity change, negative = inhibition, actives largely listed as inhibitors | 360,000 compounds, 3% hits; also: potency is read from the fitted curve at half-maximal effect; nearly all actives have a fitted effect of over 60% in size
#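 Kinetic colorimetric format: TGR-catalysed, NADPH-driven DTNB reduction monitored via TNB absorbance. Enzyme dispensed at 20 nM; compound exposure 15 min at room temperature before reaction start.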
# TbPYK inhibitor – qHTS of Trypanosoma Brucei Inhibitors; pyruvate kinase (Trypanosoma brucei), Q57TT1; TbPYK enzyme, Kinase-Glo Plus ATP luminescence, 45 min; Potency, µM (highest dose often 76.8 µM), for the others: at the top dose activity, negative = inhibition, usual class: inhibitors; 410,000 compounds, 0.12% hits; AID 624173, 2012; also: potency is read from the fitted curve at half-maximal effect; nearly all actives have a fitted effect of over 50% in size
#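 T. brucei PYK with substrate was exposed to pin-transferred compounds across a concentration series, then started with 130 uM ADP (final). After 45 min at room temperature, Kinase-Glo Plus luminescence was read, normalized and curve-fitted.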
# Giardia FBPA inh – qHTS Assay for Inhibitors of Fructose-1,6-bisphosphate Aldolase from Giardia Lamblia; purified Giardia FBPA; AID 2451, 2010; Potency, µM (highest dose often 59.6 µM), without a hit: at the highest dose activity, negative = inhibition, hits mostly inhibitors; A8B2U2; 290,000 compounds, 0.71% hits; also: potency is read from the fitted curve at half-maximal effect; nearly all actives have a fitted effect of over 55% in size
# Target sequence (A8B2U2 whole entry, looked up): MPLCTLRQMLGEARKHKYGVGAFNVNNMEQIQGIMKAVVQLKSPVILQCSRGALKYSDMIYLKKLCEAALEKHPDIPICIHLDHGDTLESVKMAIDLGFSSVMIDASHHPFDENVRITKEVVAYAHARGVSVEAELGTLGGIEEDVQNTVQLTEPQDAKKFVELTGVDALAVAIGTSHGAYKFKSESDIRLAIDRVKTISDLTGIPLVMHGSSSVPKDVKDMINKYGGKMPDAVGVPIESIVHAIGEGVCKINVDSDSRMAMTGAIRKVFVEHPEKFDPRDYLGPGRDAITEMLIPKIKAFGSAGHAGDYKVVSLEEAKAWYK
#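 Giardia FBPA (40 nM reagent) was preincubated 10 min at RT with compound (up to 57.5 uM final), then substrate plus GAPDH/TPI/NAD/arsenate coupling system with diaphorase/resazurin was added; resorufin fluorescence (525/598 nm) was read after 20 min.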
# HCMV antiviral – qHTS Assay for inhibitors of the human cytomegalovirus (HCMV); 410,000 compounds, 4.5% hits; activity change, negative = inhibition, % at 57.5 µM; HFF cells, HCMV-luciferase reporter, 72 h; active compounds read low; in the data active = activity change below about -60%; inconclusive = no clear call, values can overlap the other calls; inactive = above about -39%
#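 Inhibition of viral replication was scored as loss of reporter luminescence in HFFs infected with HCMV-luciferase (MOI 1 PFU/cell) for 72 h; compounds tested at 2 doses, normalized to buffer and Salinomycin controls.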
# FMDV inh – High Throughput Screening for Foot and Mouth Disease Virus Antivirals. 410,000 compounds, 1.2% hits. AID 1159524, 2015. FMDV antiviral cell-based qHTS. Potency, µM (series often up to 57.9 µM), inactives show top-dose activity change, negative = inhibition, actives largely listed as inhibitors; calls by dose curve; tested in HEK293T cells; also: read-out not given here; potency is read from the fitted curve at half-maximal effect; nearly all actives have a fitted effect of over 45% in size
# RE007 growth inh – qHTS Assay for Inhibitors of the HIV-1 protein Vpr; S. pombe RE007 Vpr strain, BacTiter-Glo ATP luminescence, 24 h; Potency, µM (titrated, usually from 92.2 µM), without a hit: at the top dose activity change, negative = less growth, actives largely listed as inhibitors; 360,000 compounds, 0.21% hits; active = well fitted falling curve with a large enough effect; inconclusive = small, poorly fitted or top-dose-only effect; inactive = no such curve, though single readings can be large or run the other way; also: potency is read from the fitted curve at half-maximal effect; nearly all actives have a fitted effect of over 50% in size
#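 Fission yeast strain RE007, carrying one chromosomally integrated HIV-1 vpr copy, was seeded at OD 0.01 in PMG+AL medium with 23 nL pinned compound. After 24 h at 30 °C and 99% humidity, viability was read by BacTiter-Glo luminescence.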
# Starred values were filed as active, the others as inactive; ? = inconclusive; . = no result shown; + = active, no number; ! = not confirmed by another sample. A selection: hits, their analogues and other compounds. The true share with any hit is near 7.7%. Unless noted, calls follow the shape of the dose curve; as a rule, active = well fitted curve in the direction sought with a large enough effect; inconclusive = small, poorly fitted or top-dose-only effect, or another doubt; inactive = no such curve, though single readings can be large; an effect the other way counts as inactive or inconclusive. % is scaled to controls: 0 for no effect and ±100 for the full control effect.
SMILES,Sm TGR block,TbPYK inhibitor,Giardia FBPA inh,HCMV antiviral,FMDV inh,RE007 growth inh
COCc1cc(/C=N\NC(=O)Cc2ccc(Cl)cc2)ccc1OC,3%,1%,6%,16,-9%,-3%
CC(C)(C)c1ccc(/C=C/C(=O)Nc2ccc(S(N)(=O)=O)cc2)cc1,-1%,-3%,.,?,?,.
COc1ccc(/C=C/c2nc3ccccc3c(=O)o2)cc1,7%,-25%,-1%,-95*,0%,-10%
Cc1ccccc1C(=O)NC(CC(C)C)C(=O)Nc1ccc(F)c([N+](=O)[O-])c1 (stereo not given),0%,-2%,3%,-104*,-16%,18%
CCn1cc(C(=O)NCc2ccccc2)c(=O)c2cc(S(=O)(=O)N3CCOCC3)ccc21,-13%,-9%,.,1,1%,.
CCCN1CCC(=O)N([C@H](CSc2ccccc2)c2ccccc2)CC1,40µM*,5%,12%,-102*,62%,-1%
O=C(Nc1ccc(N2CCN(Cc3ccccc3F)CC2)cc1)c1ccc([N+](=O)[O-])o1,-2%,1%,.,-100*,?,-25%
CCOc1ccc(N(C(=O)/C=C/C(=O)Nc2cc(C)on2)C(C(=O)NC2CCCC2)c2ccccc2C)cc1 (stereo not given),-8%,-1%,-1%,-93*,?,20%
COc1cc(OC)cc(-c2nnc3n2N=C(c2c(OC)cccc2OC)CS3)c1,.,.,-3%,.,.,.
CC1CCCCC1NC(=O)CC1Oc2ccccc2NC1=O (stereo not given),0%,-1%,1%,-66*,-24%,18%
COc1ccccc1C(CCN(Cc1cccs1)C(C)=O)c1ccco1 (stereo not given),13µM*,0%,0%,9,-24%,-1%
COc1cc(/C=N/NC(=O)c2ccc(COc3cc(C)ccc3C(C)C)cc2)cc(OC)c1O,-7%,-7%,-1%,-88*,?,32%
CCOc1ccc(-c2cc3c(=O)n(Cc4nc(-c5ccccc5OCC)oc4C)ccn3n2)cc1Cl,4%,-4%,.,-13,2%,.
CN(C)CC1CC/C(=C\c2ccc(O)cc2)C1=O (stereo not given),.,?,.,-76*,?,11µM*
COc1ccc(S(=O)(=O)Nc2ccc3c(c2)C(=O)N([C@H](C)CO)C[C@H](C)[C@@H](CN(C)S(=O)(=O)c2ccc(OC)cc2)O3)cc1,.,-7%,.,-92*,-8%,8%
CC(C)N(C(=O)[C@H]1CC(CC(=O)NCC23CC4CC(CC(C4)C2)C3)C(=O)N2CCc3c([nH]c4ccccc34)[C@]12C)C(C)C (stereo not given in full),.,-1%,.,-74*,0%,5%
COc1ccc(Nc2nc(NC(C)(C)C)nc(N3CCOCC3)n2)c(OC)c1,.,3%,-8%,-61*,0%,21%
N#C/C(=C\c1cccc([N+](=O)[O-])c1)c1nnc2n1CCCCC2,-8%,-7%,2%,-69*,-15%,16%
CCOC(=O)[C@@H]1CSCCS(=O)(=O)N1C(=O)[C@H](CCSC)NC(=O)OC(C)(C)C,.,.,.,8,.,.
C=C1C(=O)O[C@H]2[C@H]1[C@H](OC(=O)CC(=O)O[C@@H]1C[C@@H](C)[C@@H]3C=CC(=O)[C@@]3(C)[C@H]3OC(=O)C(=C)[C@H]13)C[C@@H](C)[C@H]1C=CC(=O)[C@]12C,8.9µM*,-13%,-9%,-38,-19%,-15%
Cc1cccc(NC(=O)Cc2nc(-c3c[nH]c(C(=O)N4CCCC4)c3)cs2)c1,-7%,1%,.,7,35µM*,2%
COc1cc(C2CC(=O)N(Cc3ccc(F)cc3)c3ccccc3S2)cc(OC)c1OC (stereo not given),9%,0%,.,-82*,14µM*,.
COc1cc(=O)n2c(c1C(=O)NCc1ccc3c(c1)OCO3)CCN(C(=O)c1ccc(C)cc1)CC2,.,.,.,.,10%,.
CNc1ncncc1-c1ccc(C(=O)N(C)C)cc1,.,.,-8%,.,-14%,.
CCN(CC)C1=N/C(=C\c2ccco2)C(=O)N1c1ccccc1,45µM*,-5%,-3%,-20,-22%,-9%
SMILES,Sm TGR block,TbPYK inhibitor,Giardia FBPA inh,HCMV antiviral,FMDV inh,RE007 growth inh
Cc1cccc(-c2cc(C(=O)NCCCn3ccnc3)c3ccccc3n2)c1,1%,.,6%,.,.,.
O=S(=O)(c1cc(F)ccc1F)N1CCN(c2ccccn2)CC1,1%,5%,6%,-8,-20%,2%
O=C(NCCOc1ccccc1)C1Nc2ccc(C(F)(F)F)cc2C2c3ccccc3CC12 (stereo not given),.,3%,.,84,-19%,13%
O=C(Nc1cccc(S(=O)(=O)N2CCCC2)c1)c1ccc2c(=O)n3c(nc2c1)CCCCC3,3%,-8%,-9%,-66*,13µM*,3%
Cc1ccc(C(=O)NC(=S)NCc2cccnc2)cc1C,50µM*,2%,8%,?,8%,-20%
O=C(O)C1CCCN1C(=O)c1cccc(Cl)c1 (stereo not given),.,.,.,22,.,.
COC(=O)c1c(C)oc2ccc(N(C(=O)c3ccncc3)S(=O)(=O)c3ccc(OC)cc3)cc12,-2%,6%,.,-95*,-22%,.
O=C1CCCCC1(CCc1ccncc1)CCc1ccncc1,.,0%,.,-26,?,-4%
CCCCCCCCCCOc1cc2c(=O)c(C(=O)OCC)c[nH]c2cc1OCC,.,4%,.,.,.,.
O=C1C=C(Nc2ccc(F)cc2)c2ccccc2C1=O,-20%,3%,.,34,?,-11%
FC(F)(F)c1ccccc1-c1nc(NCc2cccnc2)c2ccccc2n1,.,.,-3%,.,-25%,.
Cc1ccc(NC(=O)c2cc(NC(=O)CCC(=O)O)ccc2N2CCCCC2)cc1,?,-20%,-3%,52,.,4%
COc1ccc(C(=O)NNc2ncnc3c2cnn3-c2ccccc2)cc1,1%,-2%,.,-19,-9%,.
COc1cccc(NC(=S)Nc2cccnc2)c1,40µM*,3%,-9%,54,6%,-10%
COc1cc(=O)n2c(c1C(=O)N(C)Cc1nonc1C)CCN(Cc1cc(C)c(C)cc1C)CC2,.,.,.,.,-14%,.
CC(NC(=O)c1ccccc1)C(=O)NNC(=O)c1ccccc1Cl (stereo not given),7%,0%,.,-63*,-2%,3%
